USP28 inh: inhibitors of human USP28 deubiquitinase. purified USP28, Ub-rhodamine cleavage fluorescence, 30 min. hit rate 3% among 47,000. Q96RU2. inhibition, % at 25 µM
USP8 inh: human USP8 deubiquitinase inhibition; P40818; inhibition, % at 20 µM; hit rate 4.2% among 47,000; purified USP8, Ub-rhodamine cleavage fluorescence, 30 min
USP10 inh: human USP10 deubiquitinase inhibition. Q14694. purified USP10, Ub-rhodamine fluorescence, 60 min. inhibition, % at 20 µM. hit rate 1.1% among 47,000. AID 1645856
USP30 inh: human USP30 deubiquitinase inhibition. inhibition, % at 25 µM. hit rate 5.3% among 47,000. purified USP30, Ub-rhodamine cleavage fluorescence. AID 1645860. Q70CQ3
USP17 inh: blocks human USP17 ubiquitin-rhodamine cleavage; A8MUK1; purified USP17, Ub-rhodamine cleavage fluorescence, 3 h; inhibition, % at 50 µM; hit rate 6.5% among 47,000
Active calls of the source: *; i = inactive; . = not tested or not shown. The list is not random: actives were taken first. Their share in the collection is about 14%. Rule as the data show it: active = inhibition above about 30%; inactive = the rest.

SMILES	USP28 inh	USP8 inh	USP10 inh	USP30 inh	USP17 inh
COc1cc(C(C(=O)NC(C)(C)C)N(Cc2ccccc2Cl)C(=O)c2cccc(-n3cnnn3)c2)cc(OC)c1OC (configuration not stated)	-5	7	-4	-9	-1
CSc1ncccc1C(=O)NC1(O)C(=O)c2ccccc2C1=O	10	83*	41*	46*	95*
CCc1ccccc1NC(=O)CC1C(=O)N(CC2CCCO2)c2nc3ccccc3n21 (configuration not stated)	4	11	1	18	5
COc1ccc(CCNC(=O)c2cnc3sc4c(n3c2=O)CCCC4)cc1	-10	-3	1	-12	-3
Cc1ccccc1C(=O)NCCn1cc(SCC(=O)Nc2ccc3c(c2)OCCO3)c2ccccc21	57*	-19	9	89*	22
CCOc1ccc(C(=O)N2Cc3ccccc3CC2C(N)=O)cc1OC (configuration not stated)	-5	3	-1	4	0
O=c1c2cnc(N3CCN(c4ccccc4)CC3)nc2ccn1Cc1cccnc1	10	10	2	17	14
CC(OC(=O)c1cccc(N(C)C)c1)C(=O)Nc1sccc1C(N)=O (configuration not stated)	-3	32*	-4	-54	-4
Cc1ccccc1-c1noc(COc2ccc(C(N)=O)cc2)n1	40*	-7	-5	0	14
COc1ccc(-c2noc(C3CCCN3C(=O)Nc3cccc(C)c3)n2)cc1 (configuration not stated)	10	2	4	9	10
C[C@H](NC(=O)C1CCN(C(=O)[C@H](Cc2ccccc2)NC(=O)OC(C)(C)C)CC1)C(=O)NCc1ccc(F)cc1	-3	-7	-4	0	-5
CCC(=O)Nc1nc2cc(NC(=O)c3cc(OC)c(OC)c(OC)c3)ccc2s1	-23	0	0	-130	-44
CCC(=O)Nc1ccc(-n2cnc(C(=O)NC3CCCC3)c2)nc1	6	7	4	32*	10
CN1[C@@H](CCC(=O)N2CCC(O)CC2)CNC(=O)[C@@H]2[C@H]1CCN2Cc1ccc(F)cc1	13	38*	-4	14	-65
Cc1ccc([N+](=O)[O-])cc1NC(=O)CCN1C(=O)c2ccccc2S1(=O)=O	7	-7	0	49*	31*
CCOc1cc(N2CCOCC2)c(OCC)cc1NC(=O)c1cc(-c2ccncc2)nc2ccccc12	9	70*	-6	-9	66*
Cc1ccc(C(=O)NCCc2nnc3ccc(SCC(=O)N4CCCc5ccccc54)nn23)cc1	-7	-2	-2	0	5
Clc1cccc(-c2nc(Cn3ccnc3)no2)c1	22	10	-2	20	1
CC(C)(C)c1cc2n(n1)[C@@H](C(F)F)C[C@@H](C1CCN(C(=O)c3ccccc3F)CC1)N2	1	-12	-8	-40	-22
COc1ccc(C(C(=O)NC2CCCCC2)N(C(=O)Cn2nnc3ccccc32)c2ccc(S(=O)(=O)N3CCC(C)CC3)cc2)cc1O (configuration not stated)	6	-5	17	33*	5
CC(C(=O)Nc1ccc(F)c(F)c1)N(c1ccc(Oc2ccccc2)cc1)S(C)(=O)=O (configuration not stated)	16	24	6	11	12
CC(=O)Nc1nsc(N2CCCC(C(=O)NC3CCCCC3)C2)n1 (configuration not stated)	-7	-41	-1	-9	-10
NS(=O)(=O)c1ccc(NC(=O)COC(=O)c2sc3cc(F)ccc3c2Cl)cc1	34*	37*	25	41*	23
O=S(=O)(Nc1ccc2[nH]ncc2c1)c1ccc(Cl)cc1F	5	37*	1	7	19
C/C(=C\c1ccccc1)CN1CCC(O)(c2ccc(C)cc2)CC1	11	34*	2	12	13
SMILES	USP28 inh	USP8 inh	USP10 inh	USP30 inh	USP17 inh
O=C(CCCCn1c(=O)c2ccccc2n(CC(=O)NCCC2=CCCCC2)c1=O)NCc1ccco1	-3	42*	0	-8	10
COc1cccc(CC(=O)Nc2ccc3nc(C)sc3c2)c1	0	-16	-2	-12	-10
Cn1cc(CN2CC[C@H]3C[C@H](C(=O)Nc4cccnc4)O[C@@H]3C2)cn1	10	-27	3	37*	.
O=C(CN1C(=O)c2ccccc2C1=O)Nc1nc(-c2ccc(Br)cc2)cs1	32*	7	21	47*	7
O=C(Nc1ccc2c(c1)OCO2)c1noc2c1CCc1sccc1-2	13	53*	17	-22	12
O=C(NCc1ccncc1)C1CC(=O)N(c2ccccc2)C1 (configuration not stated)	-4	3	0	-29	0
CN(C)S(=O)(=O)c1ccc(N/C=C/c2ncc(C(F)(F)F)cc2Cl)cc1	-13	27	-3	-71	-8
COc1cc(OC)cc(C(=O)N2CCC(C(=O)Nc3ccc4c(c3)OCCO4)CC2)c1	49*	0	-1	-26	-13
Cc1cc(-c2cnc(C(C)C)nc2-c2ccc(CNC(=O)c3cccnc3)cc2)on1	10	4	2	25	14
O=C(NCc1ccc(F)cc1)C1CCCCN1S(=O)(=O)c1ccccc1 (configuration not stated)	6	0	-2	0	2
Clc1cccc(-c2cn[nH]c2C2CCCN2)c1 (configuration not stated)	15	3	3	34*	4
Cc1cn2nnc(C(=O)NC3CCc4ccccc43)c2c(=O)[nH]1 (configuration not stated)	9	64*	-7	-7	24
COc1ccc(NS(=O)(=O)c2cc(OC)ccc2NC(=O)c2cc3c(s2)CCC3)cc1	0	-1	-3	-17	31*
Cc1cc(OCC(=O)Nc2ccccc2)nc(N2CCCCCC2)n1	18	21	4	26	13
CC(C)(C)OC(=O)N1CSC[C@@H]1C(=O)N1CCC(C(=O)N[C@@H](CC(N)=O)C(=O)O)(c2ccccc2)CC1	-2	8	2	17	8
CNC(=O)c1cc2c(=O)n3cccc(C)c3nc2n1Cc1ccccc1	0	21	1	7	80*
Cn1c(N)c(C(=O)COc2ccc([N+](=O)[O-])cc2Cl)c(=O)n(C)c1=O	2	-62	-1	0	-9
CC(C)c1nc2sc3c(N(CCO)CCO)ncnc3c2c2c1COC(C)(C)C2	19	5	-6	60*	10
O=C(O)[C@@H]1CCCN1C(=O)[C@@H](Cc1ccccc1)n1c(=O)[nH]c2ccccc2c1=O	-14	-55	1	5	-7
COc1ccccc1-c1c(NC(=O)c2ccc(C)cc2)n(C)c2ccccc2c1=O	7	9	-1	21	0
